Screening data from PubChem BioAssay.
Rows were chosen to be rich in hits. Some 3.3% of all compounds tested hit in one or more screens of this group.
GRIN3A LBD mod – modulators (binders) of human NR3A ligand-binding domain; NR3A LBD differential scanning fluorimetry, Tm shift; 0% = protein alone, 100% = glycine-bound protein; Tm shift relative to glycine control, % at 25 µM; 2.5% of 340,000 active; AID 1259313;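 active means melting temperature shift of at least 10% of the positive control shift, at one fixed dose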
UBC9 SUMO inh – inhibitors of human SUMOylation (UBC9) | AID 2006 | P63279 | 0.36% of 290,000 active | inhibition, % at 35 µM | HTRF SUMOylation assay, SAE1/SAE2 + UBC9, in vitro; in the data active means inhibition above about 50%, passing the limit was not always enough
HGIII-sPLA2 inh – Blocks human group III sPLA2 activity. Q9NZ20. QFRET BODIPY PC-A2 liposome hydrolysis, fluorescence. inhibition, % at 12.2 µM. 0.56% of 370,000 active. AID 743126;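 active means inhibition above mean plus 3 SD of compounds lying within the high and low control bounds, cut at about 19% in these data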
Target sequence (Q9NZ20 whole entry, looked up): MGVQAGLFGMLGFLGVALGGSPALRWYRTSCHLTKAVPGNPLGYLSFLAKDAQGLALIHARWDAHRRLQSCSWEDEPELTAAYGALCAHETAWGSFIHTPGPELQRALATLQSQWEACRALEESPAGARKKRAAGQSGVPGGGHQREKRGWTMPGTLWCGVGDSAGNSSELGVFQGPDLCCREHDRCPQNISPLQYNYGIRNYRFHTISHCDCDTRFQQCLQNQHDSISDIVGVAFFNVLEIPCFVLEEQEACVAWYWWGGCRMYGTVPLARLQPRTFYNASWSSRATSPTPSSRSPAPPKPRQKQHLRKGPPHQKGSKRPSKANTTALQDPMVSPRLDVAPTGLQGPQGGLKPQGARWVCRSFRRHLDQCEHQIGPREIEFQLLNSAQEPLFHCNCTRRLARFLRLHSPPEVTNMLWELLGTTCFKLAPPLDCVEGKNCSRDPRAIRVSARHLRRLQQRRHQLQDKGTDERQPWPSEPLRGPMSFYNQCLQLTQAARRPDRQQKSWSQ
UBC13 inh – human UBC13 polyubiquitination inhibition | P61088 | UBC13 polyubiquitin chain formation, TR-FRET | inhibition, % at 20 µM | 0.47% of 330,000 active; in the data active means inhibition above about 45%, passing the limit was not always enough
Target sequence (P61088 whole entry, looked up): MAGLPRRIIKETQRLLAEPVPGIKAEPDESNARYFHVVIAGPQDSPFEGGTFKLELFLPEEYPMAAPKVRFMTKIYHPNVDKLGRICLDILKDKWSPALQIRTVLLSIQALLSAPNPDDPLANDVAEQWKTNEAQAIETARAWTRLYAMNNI
hGIII sPLA2 conf – human GIII-sPLA2 inhibition, confirmation; 34% of 2,000 active; shares compounds with HGIII-sPLA2 inh; inhibition, % at 12.2 µM; recombinant hGIII-sPLA2, BODIPY PC-A2 QFRET fluorescence; AID 743280;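 active means mean inhibition across triplicates above the hit cutoff set in the earlier primary screen, cut at about 19% in these data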
BODIPY interf – 535nm fluorescence interference, HGIII-sPLA2 counter-screen; inhibition, % at 12.2 µM; 8.5% of 2,000 active; AID 743282; shares compounds with HGIII-sPLA2 inh; BODIPY FL product fluorescence interference, QFRET;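 active means average inhibition above the solvent-only control mean plus 3 SD, cut at about 6% in these data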
BODIPY interf DR – interferes with 535nm fluorescence in dose response counter-screen | IC50, µM | 240 tested, under 10 active | BODIPY FL product fluorescence interference, cell-free | shares compounds with HGIII-sPLA2 inh;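 active means IC50 at or below 10 µM; inactive means IC50 above 10 µM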
Of the large screens only hits and unclear results are named; the others gave an inactive call (follow-up assays come after a bar, where shown).

CCc1nnn2c1Cn1c3ccccc3c(=O)n1[C@@H](C(C)C)C2	none (no result: GRIN3A LBD mod, UBC9 SUMO inh, UBC13 inh)
Cc1ccc(NC(=O)NCc2ccco2)cc1[N+](=O)[O-]	none (no result: GRIN3A LBD mod, UBC9 SUMO inh, UBC13 inh)
CC(C)(C)c1cc(Cl)c(O)c(NC(=S)NC(=O)c2cccnc2)c1	HGIII-sPLA2 inh 24.5 | hGIII sPLA2 conf 22.8 | BODIPY interf inactive
CCCCCCCCN1CCS(=O)(=O)N(Cc2ccc(C(F)(F)F)cc2)C(C(=O)OC)C1 (stereo not given)	none (no result: GRIN3A LBD mod, UBC9 SUMO inh, UBC13 inh)
CCn1c(=O)n(CC(=O)N2CCCN(Cc3ccccc3)CC2)c(=O)c2ccccc21	none (no result: GRIN3A LBD mod, UBC9 SUMO inh, UBC13 inh)
COC(=O)[C@]12C[C@H](CC(=O)N3CCSCC3)C(=O)N(Cc3ccccc3)C1=C[C@H](COCc1ccccc1)O[C@@H]2C	none (no result: GRIN3A LBD mod, UBC9 SUMO inh, UBC13 inh)
Cc1c(C(=O)NNC(=S)Nc2cccc(Cl)c2)nnn1-c1ccccc1	HGIII-sPLA2 inh 31 | hGIII sPLA2 conf 34 | BODIPY interf 9.3
O=C(Nc1ccc(Br)c(C(F)(F)F)c1)[C@@H]1CC=C[C@@H]2CCN(CC3CC3)C(=O)[C@@H]21	none (no result: GRIN3A LBD mod, UBC9 SUMO inh, UBC13 inh)
Cc1ncc(CO)c(/C=N/N=C/c2ccccc2O)c1O	none
NNc1nc2c(F)cc(F)cc2s1	HGIII-sPLA2 inh 20 | hGIII sPLA2 conf 20 | BODIPY interf inactive
Cc1ccsc1C1Nc2ccccc2-c2nc3ccccc3n21 (stereo not given)	none
O=C1c2ccccc2CN1CCSC(=S)N1CCOCC1	HGIII-sPLA2 inh 21 | hGIII sPLA2 conf inactive | BODIPY interf inactive
CC(C)OC(=O)c1c(N)sc2c1CCCC2	HGIII-sPLA2 inh 20 (no result: UBC9 SUMO inh) | hGIII sPLA2 conf inactive | BODIPY interf inactive
C/C=C/c1ccc([C@@H]2[C@H](CO)N(S(C)(=O)=O)[C@H]2CN(C)C(=O)CC)cc1	none (no result: GRIN3A LBD mod, UBC9 SUMO inh, UBC13 inh)
COC(=O)[C@]12C[C@H](CC(=O)NCc3cccc4ccccc34)C(=O)N(Cc3ccc(Cl)cc3Cl)C1=C[C@H](C(C)(C)C)O[C@@H]2C	none (no result: GRIN3A LBD mod, UBC9 SUMO inh, UBC13 inh)
COC(=O)C1CN(C2CCCC2)CCS(=O)(=O)N1Cc1cn(Cc2ccc(OC)cc2)nn1 (stereo not given)	none (no result: GRIN3A LBD mod, UBC9 SUMO inh, UBC13 inh)
C=CCN1[C@H](Cc2ccccc2)COc2cccc(N3CCSCC3)c2S1(=O)=O	none (no result: GRIN3A LBD mod, UBC9 SUMO inh, UBC13 inh)
CC(CCc1ccccc1)NC(=O)COc1cc(F)ccc1[N+](=O)[O-] (stereo not given)	none
CC1(C)Oc2ccc(C#N)cc2[C@@H](N2CCCC2=O)[C@@H]1O	HGIII-sPLA2 inh 21.1 | hGIII sPLA2 conf inactive | BODIPY interf inactive
C=CCn1c(SCc2n[nH]c(=S)n2-c2ccccc2)nnc1-c1ccccc1	HGIII-sPLA2 inh 20.1 | hGIII sPLA2 conf inactive | BODIPY interf inactive
N#Cc1c2c(c[nH]c1=O)CCN2Cc1ccccc1	HGIII-sPLA2 inh 20 | hGIII sPLA2 conf inactive | BODIPY interf inactive
CC(C)C(=O)NC(c1ccc(Cl)cc1Cl)c1ccc2cccnc2c1O (stereo not given)	UBC9 SUMO inh 76.6, HGIII-sPLA2 inh 25.1 | hGIII sPLA2 conf 32.5 | BODIPY interf inactive
COC(=O)C1=C(C)N(Cc2ccc(C(F)(F)F)cc2)C(=NCc2ccccc2)NC1c1ccc(Cl)cc1 (stereo not given)	none (no result: GRIN3A LBD mod, UBC9 SUMO inh, UBC13 inh)
CC(=O)N1CCN(C(=O)c2ccc(S(=O)(=O)Nc3cccc(C(F)(F)F)c3)cc2)CC1	none (no result: GRIN3A LBD mod, UBC9 SUMO inh)
COc1ccc(C(NC(=O)C(C)C)c2ccc3cccnc3c2O)cc1 (stereo not given)	HGIII-sPLA2 inh 23.2 | hGIII sPLA2 conf 19.5 | BODIPY interf inactive
COc1ccc(C(C)(C)C)cc1NC(=S)NCCN1CCOCC1	HGIII-sPLA2 inh 19.9 | hGIII sPLA2 conf inactive | BODIPY interf inactive
Cc1nc2c(C)cccn2c1/C(O)=C1\C(=O)C(=O)N(CCN(C)C)C1c1ccccc1 (stereo not given)	HGIII-sPLA2 inh 20 | hGIII sPLA2 conf inactive | BODIPY interf inactive
CCC(C)NC(=O)CCSc1ccc(C)cc1 (stereo not given)	HGIII-sPLA2 inh 19 | hGIII sPLA2 conf inactive | BODIPY interf inactive
CCCOc1ccc(C(=O)NNC(=S)NC(=O)c2ccco2)cc1	HGIII-sPLA2 inh 30.5 | hGIII sPLA2 conf 34.0 | BODIPY interf inactive | BODIPY interf DR inactive
Cc1ccc(N2C(=O)N(CC(=O)Nc3cc(F)ccc3C)C(=O)C2C)cc1 (stereo not given)	none (no result: UBC9 SUMO inh)
CC(Oc1ccc(Cl)cc1)C(=O)NNC(=S)NC(=O)c1ccco1 (stereo not given)	HGIII-sPLA2 inh 27.9 | hGIII sPLA2 conf 36.1 | BODIPY interf inactive | BODIPY interf DR inactive
COC(=O)[C@]12C[C@H](CC(=O)N3CCN(C(=O)C4CC4)CC3)C(=O)N(Cc3ccc(Cl)cc3Cl)C1=C[C@H](C(C)(C)C)O[C@@H]2C	none (no result: GRIN3A LBD mod, UBC9 SUMO inh, UBC13 inh)
O=C(Nc1ccccc1)Nc1ccc(Nc2ccccc2)cc1	GRIN3A LBD mod 29.2, HGIII-sPLA2 inh 24.7 (no result: UBC9 SUMO inh) | hGIII sPLA2 conf inactive | BODIPY interf inactive
CCCOc1ccccc1C1NC(=O)NC(C)=C1C(=O)OCCOC (stereo not given)	HGIII-sPLA2 inh 20.7 | hGIII sPLA2 conf inactive | BODIPY interf inactive
COC(=O)c1nc[nH]c1[N+](=O)[O-]	none (no result: UBC9 SUMO inh, UBC13 inh)
COc1ccc2o/c(=N\O)c(C(=O)Nc3ccccc3OC)cc2c1	none
NNc1nc2c(F)cccc2s1	none
CCOc1cc(C(=O)NC)cc(OCC)c1OCC	HGIII-sPLA2 inh 20 | hGIII sPLA2 conf inactive | BODIPY interf inactive
Cc1c(Cl)ccc2sc(NC(=O)CN3C(=O)c4ccccc4C3=O)nc12	HGIII-sPLA2 inh 20 | hGIII sPLA2 conf inactive | BODIPY interf inactive
CCCCC(=O)NC(c1ccc(Cl)cc1Cl)c1ccc2cccnc2c1O (stereo not given)	HGIII-sPLA2 inh 20.6 | hGIII sPLA2 conf 29.6 | BODIPY interf inactive
CCOC(=O)[C@]12CCCCC/C=C\1N(CCc1ccc(Cl)cc1)C(=O)[C@H]2CC(=O)N1CCN(C(=O)C2CC2)CC1	none (no result: GRIN3A LBD mod, UBC9 SUMO inh, UBC13 inh)
CN(C(=O)c1cccc(C(=O)N(C)c2ccccc2)c1)c1ccccc1	none
CCCCCCNC(=O)C1CSCCS(=O)(=O)N1Cc1ccccc1 (stereo not given)	none (no result: GRIN3A LBD mod, UBC9 SUMO inh, UBC13 inh)
Cc1ccc(Nc2c(-c3ccccn3)nc3cccc(C)n23)cc1	HGIII-sPLA2 inh 23 | hGIII sPLA2 conf inactive | BODIPY interf inactive
Cc1ccc(S(=O)(=O)N(C)CCCC(=O)Nc2ccccn2)cc1	HGIII-sPLA2 inh 19.6 (no result: UBC9 SUMO inh) | hGIII sPLA2 conf inactive | BODIPY interf inactive
COC(=O)c1cc(-c2ccc(Oc3ccccc3)cc2)c(=O)n2c1CCC2	none (no result: GRIN3A LBD mod, UBC9 SUMO inh, UBC13 inh)
NC(=NCCc1c[nH]c2ccccc12)NC(=O)OCc1ccccc1	none (no result: GRIN3A LBD mod, UBC9 SUMO inh, UBC13 inh)
CC1CC(C)CN(CCCNC(=O)c2cc3c(=O)[nH]c4ccccc4c3n2C)C1 (stereo not given)	none
COc1cccc(N=Nc2ccc(O)c3ncccc23)c1	HGIII-sPLA2 inh 24.8 | hGIII sPLA2 conf 51.2 | BODIPY interf 14.0
COC(=O)C1=C(C)N(Cc2ccc(C(F)(F)F)cc2)C(=NCc2ccc(OC)cc2)NC1c1ccccc1 (stereo not given)	HGIII-sPLA2 inh 21 (no result: GRIN3A LBD mod, UBC9 SUMO inh, UBC13 inh) | hGIII sPLA2 conf inactive | BODIPY interf inactive
